Our source for the inhibition values is PubChem BioAssay AID1626 (SRMLSC, 2009).

Out of some 220,000 compounds screened, about 2,000 (0.91%) were called active. Another 2% or so got no clear call; they are omitted. Cut-off read from the data, not from the text of the source: inconclusive = inhibition above about 80% without an active follow-up result; inactive = below that; test concentration not stated here. Not all results are given here. Measured potencies and affinities stand elsewhere.

This assay in a line: M. tuberculosis H37Rv growth inhibitors, H37Rv strain (AID 1626).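 Note: bacteria incubated seven days before Alamar blue readout; 0% = bacteria only wells and 100% = bacteria with antibiotic wells.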 The settings on record: stronger effect = higher value, concentration not given here.
Regarding `Cc1cc(C)n(-c2nc(-c3ccccc3)cs2)n1`, the inhibition – broadly, the drop in the measured response relative to a control, in per cent – was 4.34% (inactive).
Regarding `O=C(CNC(=O)c1ccco1)OCc1ccc(C(=O)c2ccccc2)cc1`, the inhibition was 3.51% (inactive).
For `Cc1ccc(C)c(CSCC(=O)NCc2cccs2)c1`, the inhibition is -7.19% (inactive).
On to `Cc1cccc(N2CCN(Cc3ccoc3)CC2)c1C`, for which the inhibition is 2.81% (inactive).
As to `Cc1cc(C)n(-c2nc(SCC(=O)Nc3nccs3)c3c4c(sc3n2)COC(C)(C)C4)n1`, the inhibition was 23.3% (inactive).
As for `Cc1cc(C)n(-c2nc(SCCN(C)C)c3c4c(sc3n2)COC(C)(C)C4)n1`, the inhibition was 14.6% (inactive).
The result for `Cc1cc(C)n(-c2nc(NCCCN(C)C)c3c4c(sc3n2)CCCC4)n1` reads 17.3% (inactive).
With `Cc1cc(C)n(-c2nc(SCC(=O)O)c3c4c(sc3n2)CCCC4)n1`, the inhibition was 63.1% (inactive).
For `CC1(C)Cc2c(sc3nc(SCC(=O)O)[nH]c(=O)c23)CO1`, the inhibition was -1.16% (inactive).
As to `CCCN(CC(=O)Nc1ccc(F)c(F)c1F)Cc1cc(=O)n2ccsc2n1`, the inhibition is -1.11% (inactive).
The result for `O=C(NCc1ccco1)C12CC3CC(C1)CC(C(=O)NCc1ccco1)(C3)C2` reads -5.09% (inactive); that for `O=c1c2ccccc2nc(-c2cccc(Cl)c2)n1O`, 66.9% (inactive); that for `O=c1c2ccccc2nc(-c2ccccc2Cl)n1O`, 2.24% (inactive).
For the compound `CC1CC(C)CN(c2ccc(C(=O)NCc3ccc4c(c3)OCO4)cc2[N+](=O)[O-])C1` (centres undefined), the inhibition is 13.2% (inactive).
Regarding `Cc1ccccc1C(=O)Nc1ccc(C(=O)N/N=C/c2ccc(O)c(Br)c2)cc1`, the inhibition is 6.55% (inactive).
`CCOC(=O)N1CCC(NC(=O)C2CCCN(C(=O)c3cc4sccc4n3C)C2)CC1` (centres undefined): the inhibition is -2.27% (inactive).
For `O=C(NCCN1CCN(c2ccccc2)CC1)c1cccn2c(=O)c3ccccc3nc12`, the inhibition was 5.61% (inactive).
Turning to `COc1ccc(CCNc2cc(C)nc3c(-c4ccccc4)cnn23)cc1OC`, the inhibition was 1.98% (inactive).
For `Cc1cc(NCCC(C)C)n2nc(C)c(-c3ccccc3)c2n1`, the inhibition is 11.3% (inactive).
On to `Cc1cc(Cl)n2nc(C)c(-c3ccc(Cl)cc3)c2n1`, for which the inhibition is 0.72% (inactive).
For the compound `COCCNc1cc(C)nc2c(-c3ccccc3OC)c(C)nn12`, the inhibition is -2.69% (inactive).
Consider `CCOC(=O)c1ccc(NC(=O)C2CCN(C(=O)c3ccc(OC)c(OC)c3)CC2)cc1`, for which the inhibition was -6.93% (inactive).
With `O=C(NC1=NCCCCC1)c1cccc2ccccc12` the figure was -1.94% (inactive).
As to `COc1cccc(CNCCSc2nnnn2C)c1`, the inhibition is 6.16% (inactive).
As for `CCNC(=O)N1CCCC(C(=O)c2ccc3cc(OC)ccc3c2)C1` (centres undefined), the inhibition was -5.17% (inactive).
For the compound `COC(=O)c1ccc(CSc2nnc3c(Cl)cc(Cl)cn23)o1`, the inhibition is -5.19% (inactive).
As for `CCc1ccc(NC(=O)N(Cc2ccco2)C(C)c2cccs2)cc1` (centres undefined), the inhibition is 0.17% (inactive).
On to `CCN(CCCNC(=O)C1CCC(=O)N1C1CCCC1)c1cccc(C)c1` (centres undefined), for which the inhibition is 0.34% (inactive).
The result for `COc1ccc(OC(=O)c2c(C)nn(-c3ccccc3)c2C)cc1` reads -12.3% (inactive).
For `Cc1c(C(=O)Oc2cccc3ccccc23)cnn1-c1ccccc1`, the inhibition is 27.3% (inactive).
`NC(=O)CSc1nnnn1-c1ccc(OC(F)(F)F)cc1`: the inhibition was -7.21% (inactive).
Regarding `CCC1=CCN(CCc2c(C)[nH]c3ccccc23)CC1`, the inhibition was -0.79% (inactive).
On to `NNC(=S)Nc1c(Br)cc(F)cc1Br`, for which the inhibition is -5.67% (inactive).
As to `COc1cccc(C2=NC(C)(C)NC(c3ccccc3O)C2)c1` (centres undefined), the inhibition is 4.8% (inactive).
With `CCOc1ccccc1C1N=C(c2ccc(OC)cc2)CC(c2ccccc2O)N1` (centres undefined) the figure was 7.98% (inactive); with `CCC1(C)N=C(c2ccc3c(c2)OCO3)CC(c2ccccc2O)N1` (centres undefined), 14.6% (inactive).
The result for `Clc1ccc2nc(-c3ccc4c(c3)OCO4)cn2c1` reads 4.92% (inactive); that for `CN1CCC(N(C)CC(=O)Nc2ccccc2N2CCOCC2)CC1`, 13.7% (inactive); that for `O=C(NCCCO)NC(=S)c1cccc2ccccc12`, -0.39% (inactive).
For `Cc1cc(NC(=O)CSc2nnc(Nc3ccccc3C)s2)no1`, the inhibition was -2.04% (inactive).
With `Cc1ccc(C)c(SCC(=O)Nc2cccnc2Cl)c1` the figure was 18.9% (inactive).
For `CCc1ccc(Nc2nnc(SCC(=O)Nc3ccc(C(=O)O)cc3)s2)cc1`, the inhibition was -5.8% (inactive).
`Cc1cccc(Nc2nnc(SCC(=O)Nc3ccc(C(=O)O)cc3)s2)c1`: the inhibition was 13.8% (inactive).
With `CCc1ccc(Nc2nnc(SCC(=O)NC(=O)c3cccn3C)s2)cc1` the figure was 2.04% (inactive).
In the case of `CCc1ccccc1NC(=O)CN(C)C(=O)CSc1nnc(Nc2cccc(C)c2)s1`, the inhibition was 6.25% (inactive).
As to `CCOC(=O)c1cc2c(ccn2-c2ccc(F)cc2)n1CC(=O)N1CCN(C(=O)c2ccco2)CC1`, the inhibition was -1.91% (inactive).
Consider `Clc1ccccc1CNC1CN2CCC1CC2` (centres undefined), for which the inhibition was 5.7% (inactive).
With `CCNc1ncnc2c1cnn2C` the figure was -10.7% (inactive).
For the compound `Cc1ccc(SCc2[nH]nc3c2C2(C(=O)Nc4ccc([N+](=O)[O-])cc42)C(C#N)=C(N)O3)cc1` (centres undefined), the inhibition is -2.15% (inactive).
Regarding `CCN(CC)c1ccc(CNc2nc3ccccc3n2CCN2CCOCC2)cc1`, the inhibition is 6.6% (inactive).
Take `COc1ccc(CNc2nc3ccccc3n2CCN2CCCCC2)cc1`: the inhibition is -0.5% (inactive).
With `Cc1ccc(S(=O)(=O)NCc2ccc(C(=O)N(C)CCC#N)cc2)cc1`, the inhibition was 4.15% (inactive).
`Cc1ccc(NC(=O)c2cnccn2)cc1`: the inhibition is 3.69% (inactive).
Regarding `O=C(CCNc1cccc(C(F)(F)F)c1)c1ccco1`, the inhibition was 53.5% (inactive).
For the compound `O=C(Nc1ccc(Cl)c(C(F)(F)F)c1)c1ccco1`, the inhibition was 10.7% (inactive).
In the case of `O=C(COC(=O)CCS(=O)(=O)c1ccc(Cl)cc1)NC1CCCCC1`, the inhibition is 0.69% (inactive).
On to `Cc1cc(NC(=O)CSc2nnc(-c3ccco3)o2)no1`, for which the inhibition is -3.8% (inactive).
Turning to `CCOc1ccc(-c2nnc3ccc(SCC(=O)Nc4cc(C)on4)nn23)cc1`, the inhibition is 4.14% (inactive).
Take `Cc1cc(NC(=O)CSc2nnc(-c3ccc(O)cc3)o2)no1`: the inhibition is -6.89% (inactive).
On to `O=C(CCSc1nnc(-c2ccc(O)cc2)o1)N1CCOCC1`, for which the inhibition was -1.1% (inactive).
The result for `Cc1cc(NC(=O)CSc2nnc(Cc3ccccc3)o2)no1` reads -8.58% (inactive); that for `Cc1ccc(-c2nnc(SCCC(=O)N3CCOCC3)o2)cc1`, 77.5% (inactive); that for `Cc1cc(NC(=O)CSc2nnc(COc3ccccc3)o2)no1`, 3.02% (inactive).
With `COc1cccc(-c2nnc(SCC(=O)Nc3cc(C)on3)n2C)c1` the figure was -2.38% (inactive).
